Data taken from PubChem BioAssay (NCI).
This is part of a sample that, as a whole, favours compounds with a hit. Of some 83,000 tested, about 20% had one in any assay.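 Percent growth is the endpoint: 0 to 100 indicates growth inhibition (40 means 60% inhibition), 0 means no net growth, and negative values indicate cell death.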 Calls of active or inactive are those of the source. Rule for the calls: active = growth percent below 10; inactive = the rest.

What was measured:
Experiment in all cases: NCI-60 one-dose screen, 48 h (100 = growth as untreated, 0 = no growth, -100 = all killed)
Conditions in all cases: 10 µM
SK-MEL-2 melanoma = system: SK-MEL-2 melanoma
EKVX NSCLC = system: EKVX NSCLC
SN12C renal = system: SN12C renal
UO-31 renal = system: UO-31 renal
TK-10 renal = system: TK-10 renal
ACHN renal = system: ACHN renal
CAKI-1 renal = system: CAKI-1 renal
A498 renal = system: A498 renal
CCRF-CEM leukemia = system: CCRF-CEM leukemia
MOLT-4 leukemia = system: MOLT-4 leukemia
SR leukemia = system: SR leukemia
RPMI-8226 leukemia = system: RPMI-8226 leukemia
OVCAR-8 ovarian = system: OVCAR-8 ovarian
OVCAR-5 ovarian = system: OVCAR-5 ovarian
OVCAR-4 ovarian = system: OVCAR-4 ovarian
SK-OV-3 ovarian = system: SK-OV-3 ovarian
IGROV1 ovarian = system: IGROV1 ovarian
OVCAR-3 ovarian = system: OVCAR-3 ovarian
HS 578T breast = system: HS 578T breast
NCI/ADR-RES ovarian = system: NCI/ADR-RES ovarian

Measured: growth

O=C1/C=C/[C@@H](O)[C@@H]2C[C@@H](O)C[C@H]2/C=C/CCC[C@H](CCc2ccc(NC(=S)Nc3ccc4c(c3)C(=O)OC43c4ccc(O)cc4Oc4cc(O)ccc43)cc2)O1
active: SK-MEL-2 melanoma -9.15% | TK-10 renal -21.2% | A498 renal -29.7% | CCRF-CEM leukemia -2.59% | MOLT-4 leukemia -8.92% | SR leukemia 6.14% | OVCAR-3 ovarian -0.249%
inactive: EKVX NSCLC 12.7% | SN12C renal 10.1% | UO-31 renal 11% | ACHN renal 14.9% | CAKI-1 renal 22.2% | RPMI-8226 leukemia 12.3% | OVCAR-8 ovarian 10.5% | OVCAR-5 ovarian 17.9% | OVCAR-4 ovarian 23.4% | SK-OV-3 ovarian 32.1% | IGROV1 ovarian 25.7% | HS 578T breast 39.8% | NCI/ADR-RES ovarian 10.9%

N#Cc1ccc(C(=O)CSc2nccc(Nc3ccc(C(=O)O)cc3)n2)cc1
inactive: SK-MEL-2 melanoma 106% | EKVX NSCLC 108% | SN12C renal 103% | UO-31 renal 84.7% | TK-10 renal 110% | ACHN renal 107% | CAKI-1 renal 99.7% | A498 renal 95.7% | CCRF-CEM leukemia 94% | MOLT-4 leukemia 104% | SR leukemia 106% | RPMI-8226 leukemia 108% | OVCAR-8 ovarian 106% | OVCAR-5 ovarian 102% | OVCAR-4 ovarian 115% | SK-OV-3 ovarian 106% | IGROV1 ovarian 102% | OVCAR-3 ovarian 110% | HS 578T breast 98.7% | NCI/ADR-RES ovarian 108%

Cc1ccc(C(=O)C2C(=O)C3CCC2C3)cc1 (stereo not given)
inactive: SK-MEL-2 melanoma 111% | EKVX NSCLC 98.5% | SN12C renal 97.3% | UO-31 renal 90.2% | TK-10 renal 111% | ACHN renal 100% | CAKI-1 renal 96.1% | A498 renal 109% | CCRF-CEM leukemia 96.3% | MOLT-4 leukemia 105% | SR leukemia 129% | RPMI-8226 leukemia 99.3% | OVCAR-8 ovarian 100% | OVCAR-5 ovarian 99% | OVCAR-4 ovarian 102% | SK-OV-3 ovarian 107% | IGROV1 ovarian 113% | OVCAR-3 ovarian 107% | HS 578T breast 106% | NCI/ADR-RES ovarian 99.3%

CCOC(=O)C1=CSC2=NC3=C(CCC/C3=C\c3ccc(Cl)cc3)C(c3ccc(Cl)cc3)N12 (stereo not given)
inactive: SK-MEL-2 melanoma 106% | EKVX NSCLC 91.6% | SN12C renal 95% | UO-31 renal 95.2% | TK-10 renal 119% | ACHN renal 107% | CAKI-1 renal 103% | A498 renal 78.1% | CCRF-CEM leukemia 87.8% | MOLT-4 leukemia 82.2% | SR leukemia 89.6% | OVCAR-8 ovarian 93.7% | OVCAR-5 ovarian 103% | OVCAR-4 ovarian 94.7% | SK-OV-3 ovarian 94.7% | IGROV1 ovarian 109% | OVCAR-3 ovarian 100% | HS 578T breast 91.9% | NCI/ADR-RES ovarian 98.1%
active: RPMI-8226 leukemia 6.15%

COc1ccc(C(=O)N2C=Cc3ccccc3C2C#N)cc1 (stereo not given)
inactive: SK-MEL-2 melanoma 101% | EKVX NSCLC 99.4% | SN12C renal 89.3% | UO-31 renal 73.9% | TK-10 renal 100% | ACHN renal 96.4% | CAKI-1 renal 87.3% | A498 renal 91.1% | CCRF-CEM leukemia 92.7% | MOLT-4 leukemia 83.4% | SR leukemia 88.8% | RPMI-8226 leukemia 94.9% | OVCAR-8 ovarian 100% | OVCAR-5 ovarian 102% | OVCAR-4 ovarian 102% | SK-OV-3 ovarian 97.5% | IGROV1 ovarian 114% | OVCAR-3 ovarian 105% | HS 578T breast 96.9% | NCI/ADR-RES ovarian 95.6%

COc1cc(CNC(=O)C2CSC3(C)c4ccccc4C(=O)N23)cc(OC)c1OC (stereo not given)
inactive: SK-MEL-2 melanoma 89.3% | EKVX NSCLC 108% | SN12C renal 91.6% | UO-31 renal 90.3% | TK-10 renal 102% | ACHN renal 97.4% | CAKI-1 renal 89.8% | A498 renal 90.5% | CCRF-CEM leukemia 90.7% | MOLT-4 leukemia 81.2% | SR leukemia 77.4% | RPMI-8226 leukemia 90.2% | OVCAR-8 ovarian 92.4% | OVCAR-5 ovarian 102% | OVCAR-4 ovarian 97% | SK-OV-3 ovarian 104% | IGROV1 ovarian 107% | OVCAR-3 ovarian 112% | HS 578T breast 94.1% | NCI/ADR-RES ovarian 102%

COc1cc(/C=C/c2cc(/C=C/c3ccc(O)c(OC)c3)[nH]c(=O)n2)ccc1O
inactive: SK-MEL-2 melanoma 81.1% | EKVX NSCLC 71.6% | SN12C renal 62.3% | UO-31 renal 54.2% | TK-10 renal 103% | ACHN renal 89.4% | CAKI-1 renal 88.6% | A498 renal 62.8% | CCRF-CEM leukemia 16.7% | MOLT-4 leukemia 36.3% | SR leukemia 27.2% | RPMI-8226 leukemia 62.5% | OVCAR-8 ovarian 58.7% | OVCAR-5 ovarian 102% | OVCAR-4 ovarian 54% | SK-OV-3 ovarian 71.6% | IGROV1 ovarian 93.1% | OVCAR-3 ovarian 59.3% | HS 578T breast 53.9% | NCI/ADR-RES ovarian 90.7%
